Assay results published in PubChem BioAssay AID1359 (The Scripps Research Institute Molecular Screening Center, 2008).
Out of some 220,000 compounds screened, about 970 (0.44%) were called active. Rule as the data show it: active = activation above about 27%; inactive = the rest. Many of the other results were omitted from the sample, so actives are more common in it than they were.

target: Neuropeptide Y receptor type 2 (Homo sapiens) (UniProt P49146); assay: NPY-Y2 potentiators or agonists, primary screen, cell-based (AID 1359); settings: cells expressing NPY-Y2, potentiator/agonist read-out; at 3.6 µM; hits give high values;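 also: cells stimulated with NPY near EC25 plus isoproterenol at EC100; 0% = vehicle plus submaximal agonist and 100% = vehicle plus saturating agonist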
Sequence (P49146 whole entry, looked up): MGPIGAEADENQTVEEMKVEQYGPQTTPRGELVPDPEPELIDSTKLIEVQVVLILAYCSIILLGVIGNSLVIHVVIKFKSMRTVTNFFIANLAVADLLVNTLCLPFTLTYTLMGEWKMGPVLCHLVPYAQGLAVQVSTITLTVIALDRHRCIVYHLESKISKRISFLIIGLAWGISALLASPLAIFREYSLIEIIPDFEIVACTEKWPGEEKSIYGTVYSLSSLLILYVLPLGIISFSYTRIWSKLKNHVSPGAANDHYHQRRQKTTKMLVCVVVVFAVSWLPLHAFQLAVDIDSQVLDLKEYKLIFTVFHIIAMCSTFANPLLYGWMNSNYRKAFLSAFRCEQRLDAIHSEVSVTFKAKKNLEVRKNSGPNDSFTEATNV

SMILES | activation
COc1ccc(NS(=O)(=O)c2cc(NC(=O)CC(=O)c3ccc([N+](=O)[O-])cc3)ccc2C)cc1 | -11.2% (inactive)
O=C(c1ccc2c(c1)OCO2)N1CCOCC1 | 7.94% (inactive)
Oc1c(Br)cc(/C=N/NC(=S)NCC2CCCO2)cc1Br (stereo not given) | 5.85% (inactive)
O=C(NCC(O)c1ccc([N+](=O)[O-])cc1)C1CCCCC1 (stereo not given) | -6.08% (inactive)
O=C(CCC(=O)NNc1nc2ccccc2c2nc(-c3ccccc3)nn12)NCCCN1CCCC1=O | -1.14% (inactive)
COc1ccc2nc(Nc3nc4ccc(NC(C)=O)cc4s3)sc2c1 | -3.69% (inactive)
C#CCOCCOCCOCCNc1nc(N2CCN(C(=O)[C@H](CCCCN)n3cc([C@@H](N)C(C)CC)nn3)CC2)nc(N2CCN(C(=O)[C@H](Cc3ccc(O)cc3)n3cc([C@@H](N)C(C)CC)nn3)CC2)n1 (stereo not given in full) | 104% (active)
CCOC(=O)c1c(C)nn(-c2ncccc2NC(=O)CCC(=O)O)c1C | 2.97% (inactive)
CC(=O)c1cccc(NC(=O)Nc2ccc(C)cc2)c1 | 6.31% (inactive)
O=C(CC(O)(C(F)(F)F)C(F)(F)F)Nc1ccc(Cl)c(Cl)c1 | 52.9% (active)
Cc1ccc(S(=O)(=O)N(Cc2ccc(Cl)cc2)c2ccccc2C(=O)NCc2cccnc2)cc1 | -13.3% (inactive)
Cc1cccc(-c2nc3c(c(SCC(=O)N4CCOCC4)n2)CCCC3)c1 | -7.06% (inactive)
CC(C)OCCCNC(=S)N1CCC(C(=O)c2ccc3c(c2)OCCO3)CC1 | -6.61% (inactive)
O=C(Nc1sc2c(c1-c1nc3ccccc3[nH]1)CCCC2)C1CC1 | 30.3% (active)
COC(=O)c1ccccc1NC(=O)c1ccccc1NS(C)(=O)=O | -6.98% (inactive)
CC(C)COP(=O)(c1ccc(N(C)C)cc1)C(Nc1ccccc1)c1cccnc1 (stereo not given) | 4.54% (inactive)
Cn1nc(C(C)(C)C)c(NC(=O)c2sccc2Cl)c1C(C)(C)C | -3.45% (inactive)
O=C(NCCc1ccccn1)c1cc(-c2ccc(Cl)cc2)nc2ccccc12 | -15.9% (inactive)
CN(C)CCNC(CC(=O)Nc1ccc(Cl)c(Cl)c1)C(=O)O (stereo not given) | 4.29% (inactive)
O=C1c2ccccc2C(=O)c2c1cccc2N1CCN(CCO)CC1 | 7.55% (inactive)
CC(=O)c1c(C)[nH]c(=S)c(C#N)c1-c1ccc(F)cc1 | -13.5% (inactive)
CCCCOc1ccc(-c2ncc(C(=O)OCC)c(N)n2)cc1 | -4.83% (inactive)
Cc1coc2c(O)cc3c(c12)OC1(N2CCCCC2)C(=O)NCCCC31 (stereo not given) | 93% (active)
O=C(c1c(Cl)cccc1Cl)N1CCN(c2cccc3[nH]ccc23)CC1 | 6.12% (inactive)
C#CCOCCOCCOCCNc1nc(N2CCN(C(=O)[C@H](Cc3ccc(O)cc3)n3cc(C(N)CC(C)C)nn3)CC2)nc(N2CCN(C(=O)[C@H](CCC(=O)O)n3cc(C(N)[C@H](C)CC)nn3)CC2)n1 (stereo not given in full) | -9.15% (inactive)
